BJeLR lethal: BJeLR cell viability loss | inhibition, % (no concentration beside the values) | BJeLR (HRASV12) viability, CellTiter-Glo ATP luminescence, 48 h | actives 0.17% (n = 300,000) | AID 1554; in the data active means inhibition above about 50%; inconclusive means no clear call, values can overlap the other calls
PrP 5UTR inh: inhibition of PrP 5' UTR reporter expression; actives 0.35% (n = 340,000); cell-based PrP 5' UTR mRNA reporter, plate reader; inhibition, % (concentration not given with the values); in the data active means inhibition above about 52%
MazF activator: increases E. coli MazEF RNase cleavage of RNA. P0AE70. FAM/BHQ RNA-DNA oligo cleavage fluorescence, 5 h. activation, % at 20 µM. actives 0.32% (n = 350,000). AID 504720; in the data active means activation above about 50%
Target sequence (P0AE70 whole entry, looked up): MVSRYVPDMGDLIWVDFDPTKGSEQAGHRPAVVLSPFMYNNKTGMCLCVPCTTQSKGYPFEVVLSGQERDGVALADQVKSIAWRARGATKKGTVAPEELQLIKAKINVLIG
PrPC TRFRET: inhibitors of human cell surface prion protein PrPC. P04156. TR-FRET read-out. inhibition, % at 13.8 µM. actives 0.43% (n = 370,000). AID 720596; in the data active means inhibition above about 24%
DUSP3 inh: inhibitors of human VHR1 phosphatase (DUSP3); recombinant VHR phosphatase, pNPP absorbance; inhibition, % at 13.3 µM; actives 0.52% (n = 290,000); AID 1654; in the data active means inhibition above about 50%
Target sequence (P51452 whole entry, looked up): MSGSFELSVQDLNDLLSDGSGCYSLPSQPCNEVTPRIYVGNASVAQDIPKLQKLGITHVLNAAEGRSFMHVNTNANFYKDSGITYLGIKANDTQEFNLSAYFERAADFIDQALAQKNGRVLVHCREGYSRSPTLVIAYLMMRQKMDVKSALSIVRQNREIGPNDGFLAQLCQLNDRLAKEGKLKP
PfHsp40 yeast: restores yeast growth despite PfHsp40 toxicity | S. cerevisiae expressing PfHsp40, growth rescue, ATP luminescence | growth rescue, % at 12.5 µM | actives 0.68% (n = 340,000); in the data active means growth rescue above about 28%, passing the limit was not always enough; inconclusive means no clear call, values can overlap the other calls;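 further: yeast W303a lacking pdr1 and pdr3 grown in galactose medium; growth measured after three days at 30 °C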
PrP UTR cherry: prion 5' UTR mRNA inhibition, cherry-pick retest | actives 48% (n = 1,100) | shares compounds with PrP 5UTR inh | inhibition, % at 2.5 µM | cell-based prion protein 5' UTR reporter, plate reader; in the data active means inhibition above about 54%; inconclusive means no clear call, values can overlap the other calls
Numbers stand for hits; 0 = inactive; ? = inconclusive; - = no result shown; ! = not active in a repeat. This is a sample that favours compounds with a hit; in the whole collection about 2.1% have one here.

SMILES | BJeLR lethal | PrP 5UTR inh | MazF activator | PrPC TRFRET | DUSP3 inh | PfHsp40 yeast | PrP UTR cherry
Cc1ccc(NC(=S)c2nc3ccccc3[nH]2)cc1 | 0 | 0 | 0 | 0 | 0 | 0 | -
Cc1ccc(C)n1-c1ccc(-c2nnco2)cc1 | 0 | 0 | - | - | 0 | 0 | -
O=C1CC(C(=O)Nc2cc(Cl)ccc2Cl)n2ncnc2N1 (configuration not stated) | 0 | 78 | 0 | 0 | 0 | 0 | 0
CCC(=O)c1ccc(OCC(=O)Nc2nc(-c3cccnc3)cs2)cc1 | 0 | 0 | 0 | 0 | - | 0 | -
Cc1ccc(S(=O)(=O)NCCC(=O)N2CC(C)OC(C)C2)cc1 (configuration not stated) | 0 | 75 | 0 | 0 | - | 0 | 0
Cc1ccccc1OCc1nnc(SCc2cc(=O)[nH]c3ccccc23)n1-c1ccccc1 | 0 | 0 | 0 | 0 | 0 | 0 | -
CC[C@H](C)NC(=O)CCCCCn1c(=S)[nH]c2c([nH]c3ccc(OC)cc32)c1=O | 0 | 66 | 0 | 0 | 0 | 0 | 0
CC(C)N1C(=O)CC(Nc2cccc3cccc(N)c23)C1=O (configuration not stated) | - | 0 | 0 | 0 | 0 | 0 | -
O=C(CSc1nnc(-c2ccccc2)n1-c1ccccc1)Nc1cccc2ccccc12 | - | - | - | 0 | - | - | -
O=C1CCC[C@H]2CC3(CC[C@]24CCCN14)OCCO3 | - | - | - | 0 | - | - | -
CC(C)(C)C(=O)Nc1cccc(-c2nnc(-c3cccc(NC(=O)C(C)(C)C)c3)o2)c1 | 0 | 59 | 0 | 0 | 0 | 0 | 0
O=C(CSc1nnc(NC(=O)c2c(F)cccc2F)s1)Nc1ccccc1F | 0 | 0 | 0 | 0 | 0 | 0 | -
CSC(=S)NN=C(C)c1cccc(C)n1 | - | 0 | 0 | 0 | - | 64 | -
Nc1ncnc2c1ncn2[C@@H]1O[C@H](CNCc2ccc(OCC(=O)Nc3ccccn3)cc2)[C@@H](O)[C@H]1O | - | 87 | 0 | 0 | - | 0 | 0
Cc1cc(NCCN)nc2ccccc12 | 0 | 0 | 0 | 0 | 0 | 0 | -
N/C(=N\OC(=O)c1ccc2ccccc2c1)c1ccccn1 | 0 | 53 | 0 | 0 | 0 | 0 | 0
CN(C)C=Nc1nonc1-c1ccccc1 | 0 | 0 | 0 | 0 | 0 | 0 | -
CC(C)(C)C1C/C(=C/c2ccccn2)C(=O)/C(=C/c2ccccn2)C1 (configuration not stated) | 0 | 92 | 0 | - | 0 | 0 | 97
COC(=O)Nc1nc(C)c(C(=O)c2ccccc2)s1 | 0 | 0 | 0 | 0 | 0 | 0 | -
COc1cccc(C=NNC(=O)c2ccncc2)c1O | - | 0 | 0 | 0 | - | 0 | -
COc1cccc(NC(=O)N(C)C[C@@H]2OCc3cnnn3CCCC(=O)N([C@@H](C)CO)C[C@H]2C)c1 | - | - | 0 | 0 | - | - | -
NCCCS(=O)(=O)O | 0 | 74! | 0 | 0 | 0 | 0 | 0
CC1CCCN(c2ccc([N+](=O)[O-])cc2C(=O)c2ccccc2)C1 (configuration not stated) | 58 | 61 | 0 | 0 | 0 | 0 | 80
O=C(O)c1cccc(COc2ccccc2Cl)c1 | 0 | 69 | 0 | 0 | 0 | 0 | 83
CN(CCN1CCc2ccccc2C1)Cc1nc(-c2ccc3c(c2)OCO3)no1 | 0 | 0 | 0 | 0 | 0 | 0 | -
SMILES | BJeLR lethal | PrP 5UTR inh | MazF activator | PrPC TRFRET | DUSP3 inh | PfHsp40 yeast | PrP UTR cherry
COC(=O)C1=CO[C@@H](OC2OC(CO)C(O)C(O)C2O)[C@@H]2[C@@H](C)[C@@H](O)C[C@H]12 (some centres not stated) | 0 | 0 | 0 | 0 | - | 0 | -
COc1ccc(NC(=O)CNC(=O)Cc2cccc3ccccc23)c(OC)c1 | 0 | 0 | 0 | 0 | - | 0 | -
COc1cccc(NC(=O)COC(=O)c2sccc2C)c1 | - | 0 | 0 | 0 | - | 0 | -
COc1ccccc1C(=O)Nc1ccc2c(c1)nc1n2CCN(Cc2ccccc2)C1 | 0 | 56 | 0 | 0 | 0 | 0 | 0
CCC1=C2CC[C@H]3C(=O)N(c4ccccc4)C(=O)[C@H]3[C@H]2[C@@]2(C)C(=NCc3ccccc3)OC(=O)N2C1=O | 0 | 76 | 0 | 0 | 0 | 0 | 0
Cc1ccc2c(c1)sc(=NC(=O)C1CC1)n2C | 0 | 0 | 0 | 0 | 0 | 0 | -
O=C(Nc1cccc2ncccc12)c1cccnc1 | 0 | 74 | 0 | 0 | 0 | 0 | 0
CSc1nc(C)c(C(=O)Nc2ccccc2)c(-c2ccco2)c1C#N | 0 | 0 | 0 | 0 | 0 | 0 | -
COc1cc2cc(c1Cl)N(C)C(=O)CC(OC(=O)C(C)N(C)C(C)=O)C1(C)OC1C(C)C1CC(O)(NC(=O)O1)C(OC)C=CC=C(C)C2 (configuration not stated) | - | 53 | 0 | 0 | - | 0 | 92
Cc1cc(C(=O)CSc2nnc3ccccn23)c(C)n1-c1ccccc1 | 0 | 67 | 0 | 0 | 0 | 0 | 85
O=C(c1ccc(OC2CCN(Cc3ccccn3)CC2)cc1)N1CCC[C@H]1CO | 0 | 0 | 0 | 0 | 0 | 0 | -
C=CC[C@]1(c2ccccc2)C(=O)N2C[C@H]3CON(C)[C@H]3C[C@H]2c2ccccc21 | - | - | - | 0 | - | - | -
CN(CC(=O)Nc1cccc(F)c1)CC(=O)N(C)CC(=O)Nc1ccccc1Br | - | 91 | 0 | 0 | - | 0 | 0
CCCCn1c(N)c(N(Cc2ccccc2OC)C(=O)C(C)Oc2ccc(Cl)cc2)c(=O)[nH]c1=O (configuration not stated) | 0 | 0 | 0 | 0 | 0 | 0 | -
COc1ccccc1NS(=O)(=O)c1ccc(C(=O)NCCCn2ccnc2)cc1 | - | 0 | 0 | 0 | - | 0 | -
CN1C2CCC1/C(=C/c1ccccn1)C(=O)/C2=C\c1ccccn1 | - | 78 | 0 | 0 | 0 | 0 | 91
COC(=O)C1CCN(c2cc(=O)n(-c3ccc(OC)cc3)c(=O)[nH]2)CC1 | 0 | 68 | 0 | 0 | 0 | 0 | 0
Cc1ccc2nc(CN(C)C(=O)[C@H]3O[C@@H](n4cnc(C(N)=O)n4)[C@H](O)[C@@H]3O)[nH]c2c1 | - | - | - | 0 | - | - | -
Cc1ccc(C(=O)c2cc([N+](=O)[O-])ccc2N2CCCCC2)cc1 | 0 | 56 | 0 | 0 | 0 | 0 | 86
COc1ccc2nc(NC(=O)c3ccoc3C)sc2c1 | 75 | 0 | 0 | 0 | 0 | 0 | -
O=C(c1ccco1)N1CCN(C(=O)c2[nH]c(C(F)(F)F)nc2-c2ccccc2)CC1 | - | - | - | 0 | - | - | -
CC1(C)CC[C@]2(C(=O)n3ccnc3)CC[C@]3(C)[C@H](C(=O)C=C4[C@@]5(C)C=C(C#N)C(=O)C(C)(C)[C@@H]5CC[C@]43C)[C@@H]2C1 | - | 94 | 0 | 0 | - | 0 | 97
COc1ccc(Cl)cc1-c1cc(C(=O)NCc2ccco2)[nH]n1 | - | - | - | 0 | - | - | -
O=C(c1ccccc1)N1CCSc2sccc2C1=O | 0 | 58 | 0 | 0 | 0 | 0 | 0
O=C1ON=C(c2ccccc2[N+](=O)[O-])/C1=C/c1cccc([N+](=O)[O-])c1O | - | 90 | 0 | 0 | - | 0 | 0

Screens as filed in PubChem BioAssay.
